Here are results for 29 compounds from PubChem BioAssay (NCATS).

For one experiment, the system named is CRL-7250. Kind of experiment: Cytotoxic Profiling of Annotated Libraries Using Quantitative High-Throughput Screening (AID 1296008). Also: potency is read from the fitted curve at half-maximal effect. As to max response: % is scaled to controls: 0 for no effect and ±100 for the full control effect. As to conditions: Five cell lines viability, CellTiter-Glo ATP luminescence, 48-72 h; max response: active compounds read low. An outline of the steps: (§1)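 Compounds were pin-transferred onto cells and incubated 48 or 72 hr at 37 degree Celsius, 95% humidity. CellTiter-Glo was added, plates sat 10 min at room temperature, then ATP-coupled luminescence was imaged as the viability read-out.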

Another experiment relates to NIH3T3. Described as above. As to conditions: Five cell lines viability, CellTiter-Glo ATP luminescence, 48-72 h; max response: active compounds read low. In short, it runs like this: as §1
For orientation: Cellular ATP, detected with luciferase, serves as a proxy for viable cell number.

A further experiment deals with HEK293. The description is as above. The note with it: Five cell lines viability, CellTiter-Glo ATP luminescence, 48-72 h; max response: active compounds read low. In short, it runs like this:
as §1

Experiment [1] concerns HaCat. The description is as above. The note with it: Five cell lines viability, CellTiter-Glo ATP luminescence, 48-72 h; max response: active compounds read low. An outline of the steps:
as §1

Experiment [2] has as its system HACAT. Put plainly: qHTS assay to identify novel small-molecules to repurpose for Merkel cell carcinoma treatment (AID 1296009). The note with it: MCC and control cell lines, CellTiter-Glo viability, 72 h; at 44.8 µM (top of the series) unless noted. In short, it runs like this:
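qHTS format: cells treated with library compounds in DMSO across 8 (NPC) or 11 (MIPE) concentrations. Readout after 72 hr at 37 degree celsius was CellTiter-Glo luminescence.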
A general note: qHTS replaces the single test concentration by a dilution series.

For a further experiment, the system named is KB-3-1. Kind of experiment: Cytotoxic Profiling of Annotated Libraries Using Quantitative High-Throughput Screening (AID 1296008). Also: potency is read from the fitted curve at half-maximal effect. As to max response: % is scaled to controls: 0 for no effect and ±100 for the full control effect. The note with it: Five cell lines viability, CellTiter-Glo ATP luminescence, 48-72 h; max response: active compounds read low. An outline of the steps:
as §1

A further experiment relates to ICS. Put plainly: qHTS profiling for inhibitors of Plasmodium falciparum proliferation (AID 504749). Also: potency is read from the fitted curve at half-maximal effect. The note with it: P. falciparum in erythrocytes, SYBR Green DNA, 72 h; series mostly up to 28.7 µM. In short, it runs like this:
(§2)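 Parasite proliferation within erythrocytes, 72 h exposure. Endpoint: SYBR Green I fluorescence after overnight lysis at room temperature. Controls: 0.29 uM artemisinin, DMSO.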

The test system of the next experiment is N140. The description is as above. The note with it: P. falciparum in erythrocytes, SYBR Green DNA, 72 h; series mostly up to 28.7 µM. In short, it runs like this: as §2
For the next experiment, the system named is P93_24. The experiment is described as above. The note with it: P. falciparum in erythrocytes, SYBR Green DNA, 72 h; series mostly up to 28.7 µM. An outline of the steps: as §2
Another experiment has as its system P94_40. The experiment is described as above. The note with it: P. falciparum in erythrocytes, SYBR Green DNA, 72 h; series mostly up to 28.7 µM. In short, it runs like this:
as §2

In the next experiment the test system is PAD. The experiment is described as above. The note with it: P. falciparum in erythrocytes, SYBR Green DNA, 72 h; series mostly up to 28.7 µM. In short, it runs like this: as §2
A further experiment relates to PC15. Described as above. As to conditions: P. falciparum in erythrocytes, SYBR Green DNA, 72 h; series mostly up to 28.7 µM. An outline of the steps:
as §2

In the next experiment the test system is PC26. The experiment is described as above. The note with it: P. falciparum in erythrocytes, SYBR Green DNA, 72 h; series mostly up to 28.7 µM. In short, it runs like this:
as §2

A further experiment has as its system PC49. The experiment is described as above. The note with it: P. falciparum in erythrocytes, SYBR Green DNA, 72 h; series mostly up to 28.7 µM. In short, it runs like this:
as §2

Another experiment relates to SC27B. The experiment is described as above. As to conditions: P. falciparum in erythrocytes, SYBR Green DNA, 72 h; series mostly up to 28.7 µM. In short, it runs like this: as §2
The subject of a further experiment is TAB109. The description is as above. The note with it: P. falciparum in erythrocytes, SYBR Green DNA, 72 h; series mostly up to 28.7 µM. An outline of the steps: as §2
In a further experiment the test system is TAB113. Described as above. The note with it: P. falciparum in erythrocytes, SYBR Green DNA, 72 h; series mostly up to 28.7 µM. An outline of the steps: as §2
A further experiment deals with TAB165. The description is as above. As to conditions: P. falciparum in erythrocytes, SYBR Green DNA, 72 h; series mostly up to 28.7 µM. In short, it runs like this: as §2

Records with an inconclusive call do not appear. Values without a mark were called inactive. The source made the active and inactive calls. Calls follow the shape of the dose curve; as a rule, active = well fitted inhibition curve with a large enough effect; inconclusive = small, poorly fitted or top-dose-only effect; inactive = flat fitted curve, though single readings scatter.
Also: nearly all actives have a fitted effect of over 60% in size.

With `Cc1cccc(N(C)C(=S)Oc2ccc3c(c2)C2CCC3C2)c1` (stereo not given), in the experiment with CRL-7250, the Potency is 29.9 µM (active). Also, the max response in the experiment with NIH3T3 is -24.5%.

In the case of `COc1cc2c(cc1OC)CN(C(=O)[C@H](C)N[C@@H](CCc1ccccc1)C(=O)O)[C@H](C(=O)O)C2`, the call in the experiment with HEK293 was inactive. The max response with HaCat [1] was 0.663%; in the experiment on NIH3T3, -7.08%.

Turning to `NC(=O)C1(N2CCCCC2)CCN(CCCN2c3ccccc3CCc3ccc(Cl)cc32)CC1`, the Potency in the experiment with HEK293 was 10.6 µM (active).

Consider `Cc1ncc([N+](=O)[O-])n1C`, for which the compound was classed as inactive in the experiment with HEK293. Moreover, the max response with NIH3T3 is -19.7%.

With `CC1CCCCN1CCCOC(=O)c1ccc(OC2CCCCC2)cc1` (stereo not given), the max response with CRL-7250 is -16.2%; in the experiment on NIH3T3, -13.4%. For the same compound, the compound was called inactive in the experiment on HaCat [1] and in the experiment on HACAT [2].

As for `OCCOCCN1CCN(C(c2ccccc2)c2ccc(Cl)cc2)CC1` (stereo not given), the max response with HEK293 is -4.98%; with HaCat [1] it was -23.3%; with KB-3-1, 15.7%. Besides, the outcome in the experiment on NIH3T3 was inactive.

`COc1ccc2nc(SCc3ncc(C)c(OC)c3C)[nH]c2c1`: in the experiment on HEK293, the max response was -3.1%. In addition, the result in the experiment with HaCat [1], with NIH3T3 and with HACAT [2] was inactive.

Turning to `CCOC(=O)c1cc(=O)c2c(OCC(COc3cccc4oc(C(=O)OCC)cc(=O)c34)OC(=O)[C@@H](N)CCCCN)cccc2o1`, the max response in the experiment with HEK293 was 4.3%. In addition, the result in the experiment on HaCat [1], in the experiment on NIH3T3 and with HACAT [2] was inactive.

`CC(C(O)c1ccccc1)N(C)CCOC(c1ccccc1)c1ccccc1` (stereo not given): in the experiment with HEK293, the Potency was 13 µM (active). In addition, the max response in the experiment on HaCat [1] is 2.35%.

Turning to `Oc1cccc2[nH]ccc12`, the max response in the experiment on HEK293 is 2.46%; with HaCat [1] it was -5.11%; in the experiment with NIH3T3, -6.12%.

On to `O=C(Nc1ccc(Cl)cc1)Nc1ccc(Cl)c(C(F)(F)F)c1`, for which the max response in the experiment on HEK293 is -107%.

`CC(C)(C)c1ccc(O)c(O)c1`: the Potency with HEK293 was 12.2 µM (active). Also, the max response in the experiment with KB-3-1 is -6.07%.

Take `COC(=O)C1=C(C)NC(C)=C(C(=O)OCCc2ccc(N3CCN(C(c4ccccc4)c4ccccc4)CC3)cc2)C1c1cccc([N+](=O)[O-])c1` (stereo not given): the max response in the experiment with CRL-7250 was -8.49%; in the experiment on NIH3T3, -0.486%. Also, the call in the experiment with HaCat [1] and with HACAT [2] was inactive.

`CCOC(=O)[C@H](CCc1ccccc1)N[C@@H](C)C(=O)N(CC(=O)O)C1Cc2ccccc2C1`: the figures for the max response in the experiment on CRL-7250 and in the experiment on KB-3-1 were 0.8% and -12.3%, respectively.

Regarding `CN(C)c1cc2c(Nc3ccc4c(cnn4Cc4ccccc4)c3)ncnc2cn1`, the max response was -15% in the experiment on CRL-7250 and -15.7% in the experiment with NIH3T3.

Take `Nc1ncnc2n[nH]c(Nc3ccc(F)cc3)c12`: the Potency in the experiment on CRL-7250 was 10.3 µM (active). The outcome in the experiment on KB-3-1 was inactive.

In the case of `CC(=O)Nc1ccn(C2COC(COC(=O)c3ccccc3)O2)c(=O)n1` (stereo not given), the Potency with HEK293 is 18.8 µM (active). Also, the compound was called inactive with KB-3-1.

As for `CC(=O)O[C@@H]1C(=O)O[C@@H]2[C@H]1OC(=O)[C@@H]2OC(C)=O`, the max response in the experiment on HEK293 is -3.32%. In the experiment on KB-3-1, the compound was called inactive.

For `O=C1Nc2cc(Cl)ccc2Oc2ccccc21`, the result in the experiment with HEK293, in the experiment with HaCat [1] and with HACAT [2] was inactive. Also, in the experiment with NIH3T3, the max response is -1.14%.

As for `CCc1cc2cc(OC)c(OC)cc2c(Cc2ccccc2)n1`, the result in the experiment with CRL-7250, in the experiment on HaCat [1] and in the experiment with HACAT [2] was inactive. In addition, in the experiment with NIH3T3, the max response is -13.3%.

With `Cc1cc(C(C)(C)C)c(O)c(C(C)(C)C)c1`, the max response with HEK293 is -3.94%; in the experiment on KB-3-1, -9.85%.

Take `Cc1nc(N)nc(N)c1-c1ccc(Cl)c(Cl)c1`: the Potency in the experiment on HEK293 was 1.06 µM (active); in the experiment on NIH3T3 it was 0.841 µM (active).

In the case of `CC[C@@H]([C@H](C)O)n1ncn(-c2ccc(N3CCN(c4ccc(OC[C@@H]5CO[C@@](Cn6cncn6)(c6ccc(F)cc6F)C5)cc4)CC3)cc2)c1=O`, the Potency in the experiment on HEK293 is 7.5 µM (active). Besides, the max response in the experiment on HaCat [1] is -3.01%.

Regarding `COC(=O)[C@H]1[C@H]2C[C@@H]3c4[nH]c5cc(OC)ccc5c4CCN3C[C@H]2C[C@@H](OC(=O)/C=C/c2ccc(O)c(OC)c2)[C@@H]1OC`, the Potency in the experiment with HEK293 is 9.44 µM (active).

On to `O=C1NCCN1CCN1CCC(c2cn(-c3ccc(F)cc3)c3ccc(Cl)cc23)CC1`, for which, in the experiment with HEK293, the Potency was 6.68 µM (active).

In the case of `Cc1ccc(CCn2c3c(c4cc(Cl)ccc42)CN(C)CC3)cn1`, the max response in the experiment with CRL-7250 was -3.39%; with NIH3T3, 0.803%. The compound was called inactive with HaCat [1] and in the experiment on HACAT [2].

As for `CC(C)Cc1ccc(C(C)C(=O)OCc2ccccn2)cc1` (stereo not given), the max response in the experiment with CRL-7250 is -2.57%; with NIH3T3, -1.73%. Further, the compound was classed as inactive in the experiment on HaCat [1] and in the experiment on HACAT [2].

On to `CCOC(=O)C1=C(C)NC(C)=C(C(=O)OCC)C1c1ccccc1/C=C/C(=O)OC(C)(C)C`, for which the Potency with HEK293 is 7.5 µM (active).

On to `CCCCCCCCCCCCCCCC[N+](C)(C)Cc1ccccc1`, for which the Potency was 2.82 µM (active) in the experiment with ICS; 14.1 µM (active) in the experiment with N140; 1.12 µM (active) in the experiment on P93_24; 1.58 µM (active) in the experiment on P94_40; 5.62 µM (active) with PAD; 7.94 µM (active) with PC15. Further, the Potency in the experiment with PC26 is 9.53 µM (active); in the experiment on PC49, 10 µM (active); with SC27B, 1 µM (active); in the experiment with TAB109, 3.98 µM (active); with TAB113, 14.1 µM (active); in the experiment with TAB165 it was 12.6 µM (active). Moreover, the results for the Potency with HEK293 and in the experiment on NIH3T3 were 5.31 µM (active) and 11.9 µM (active), respectively.
